# Results published in PubChem BioAssay AID504332 (National Center for Advancing Translational Sciences (NCATS), 2011).
# Screen size: about 350,000 compounds; about 31,000 (8.9%) were called active. Not shown: some 15% with an inconclusive outcome. Calls come from the whole dose curve; as a rule, active = well fitted inhibition curve with a large enough effect; inconclusive = small, poorly fitted or top-dose-only effect; inactive = no such curve, though single readings can be large or run the other way. The list comes from a sample in which actives are over-represented; it also holds similar structures and randomly drawn compounds.
# Target: Histone-lysine N-methyltransferase EHMT2 (Homo sapiens) (UniProt Q96KQ7)
# Sequence (Q96KQ7 913-1193 limits assumed): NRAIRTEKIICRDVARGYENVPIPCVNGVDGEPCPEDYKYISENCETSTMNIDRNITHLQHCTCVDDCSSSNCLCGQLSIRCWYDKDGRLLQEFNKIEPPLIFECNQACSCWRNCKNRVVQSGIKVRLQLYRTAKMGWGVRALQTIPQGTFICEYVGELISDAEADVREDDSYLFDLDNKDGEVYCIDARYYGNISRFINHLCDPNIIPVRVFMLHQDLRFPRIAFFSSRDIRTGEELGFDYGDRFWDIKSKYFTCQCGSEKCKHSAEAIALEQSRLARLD
# Assay: qHTS Assay for Inhibitors of Histone Lysine Methyltransferase G9a; note: nearly all actives have a fitted effect of over 75% in size
# Settings: G9a H3K9 monomethylation, AlphaScreen, 2 h; series mostly up to 59 µM; activity, negative = inhibition: at the top concentration
# Summary of the method: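 Readings reflect AlphaScreen signal from monomethyl-H3K9 antibody detection. HMT at 20 nM; substrate b-H3K9 500 nM; cofactor SAM 20 uM; 2 h RT reaction; compounds tested as titrations in qHTS with 15 min preincubation.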
# % is set by controls: 0 for no effect and ±100 for the full control effect; potency is the fitted concentration of half-maximal effect.
SMILES,"activity, negative = inhibition",Potency
Cn1c(-c2sc3cc(C(F)(F)F)cnc3c2-c2ccccc2)n[nH]c1=S,,2.24 µM (active)
CCOc1ccc(N(C)S(=O)(=O)c2cc(-c3cnc(C)o3)ccc2OC)cc1,4.14% (inactive),
CCOC(=O)CCCN1CC(O)=C(c2nc3ccccc3s2)C1=N,-0.107% [at 102 µM] (inactive),
Clc1ccc(-n2nnnc2CN2CCCCC2)cc1Cl,15.7% (inactive),
CCOC(=O)C1=C(C)NC(SC)=NC1c1ccccc1 (centres undefined),,2 µM (active)
CCN(CC)S(=O)(=O)c1cc([N+](=O)[O-])ccc1NNC(=O)Nc1ccccc1,,15.8 µM (active)
COc1ccc(CCNC(=O)COC(=O)c2cc(=O)c3ccccc3o2)cc1,21.3% [at 12.7 µM] (inactive),
CCOC(=O)c1c(SCC(=O)Nc2cccc(C)c2C)nc(=O)[nH]c1C,4.2% (inactive),
CCC1(C)Cc2c(sc3nc(SC)nc(N)c23)CO1 (centres undefined),17.6% (inactive),
Cc1cccc(N2C(=O)SC(N(CC(=O)O)c3cccc(C)c3)C2=O)c1 (centres undefined),-87.4% [at 102 µM] (inactive),
CCOCCn1ccc2c(OCC(=O)NCc3ccc(C)cc3)cccc2c1=O,-1.84% (inactive),
OCC[C@H]1C[C@H](O)[C@@H](O)[C@]2(CCc3ccccc3O2)O1,7.67% [at 2.33 µM] (inactive),
COc1ccc(C2NC(=O)c3ccccc3N2)cc1 (centres undefined),2.64% [at 102 µM] (inactive),
Cc1csc2nc(COC(=O)c3cccc(N(C)C)c3)cc(=O)n12,3.53% [at 2.33 µM] (inactive),
Cc1ccc2nc(NC(=O)CSc3nc(=O)n(CCCN(C)C)c4c3CCC4)sc2c1,,39.8 µM (active)
CC1(C)NC(=O)N(CC(=O)N2CCN(S(=O)(=O)c3ccccc3F)CC2)C1=O,22.5% [at 12.7 µM] (inactive),
CCN(CC)S(=O)(=O)c1ccc(N2CCOCC2)c(C(=O)O)c1,-9.66% (inactive),
CCOc1ccc(N/C=C/C(=O)c2cc(OC)c(OC)c(OC)c2)cc1,-10.6% [at 0.501 µM] (inactive),
Clc1cccc(N=C2NN=C(c3ccc4c(c3)OCCO4)CS2)c1,,14.1 µM (active)
CC1=CC2=NC(=O)/C(=C/c3coc4ccccc4c3=O)C(=N)N2O1,,44.7 µM (active)
CCOc1ccc(C(=O)CCN2CCOCC2)cc1,,39.8 µM (active)
CCCn1c(O)c(CN2CCCC(C)C2)c(C)c(C#N)c1=O (centres undefined),,14.1 µM (active)
CC(C)(CCl)C(=O)Nc1ccc(Sc2ccc(F)cc2)cc1,-58.2% [at 2.33 µM] (inactive),
Cc1nc2ccc(S(=O)(=O)N(CC(=O)Nc3ccc(F)cc3)Cc3ccccc3)cc2s1,9.8% (inactive),

SMILES,"activity, negative = inhibition",Potency
CCn1c(SCC(=O)NC2CC2)nnc1-c1ccncc1,14.2% [at 102 µM] (inactive),
O=C(Nc1ccc(S(=O)(=O)N2CCc3ccccc3C2)cc1)c1ccccc1,46.5% [at 12.7 µM] (inactive),
COc1ccc(S(=O)(=O)NCC(c2ccc(N(C)C)cc2)N2CCc3ccccc32)cc1OC (centres undefined),,14.1 µM (active)
COc1ccccc1Nc1ncc(C(C)=O)c(C)n1,20.8% [at 102 µM] (inactive),
COc1ccc(C2NC(=O)N(C)C(C)=C2[N+](=O)[O-])cc1 (centres undefined),-2.62% [at 102 µM] (inactive),
Fc1ccccc1OCCCCn1cncn1,-3.44% (inactive),
Cc1cccn2c(=O)c(C=O)c(Nc3ccc(S(N)(=O)=O)cc3)nc12,-13.3% [at 102 µM] (inactive),
CC(C)(C)OC(=O)NCCCCCNC(=O)c1nc[nH]c1C(=O)NCc1ccccc1,24.5% [at 2.33 µM] (inactive),
COc1ccc(NC(=O)CN2CCCN(Cc3ccccc3)S2(=O)=O)cc1,2.42% (inactive),
CCOc1cc(-c2nnc(SCC(=O)NC3CCCCC3)nc2-c2ccc(OC)c(OCC)c2)ccc1OC,,8.91 µM (active)
CCC(=O)Nc1cccc(-c2nc3cc(C)ccc3o2)c1,5.08% (inactive),
COCC1CCN(C(=O)CCc2nnc(C3(c4ccc(Cl)cc4)CCC3)o2)C1 (centres undefined),11% [at 102 µM] (inactive),
CCCC(=O)N(CCN1CCOCC1)c1nc2ccc(OCC)cc2s1,2.94% (inactive),
CCN(CC)CCCNC(=O)c1ccc2c(=O)n(Cc3ccc4c(c3)OCO4)c(=S)[nH]c2c1,,31.6 µM (active)
CCN(CC(=O)Nc1ccc(NC(C)=O)cc1)C(=O)C1CC(=O)N(Cc2ccc(C)cc2)C1 (centres undefined),-0.244% [at 0.501 µM] (inactive),
CC(=O)c1sc(NC(=O)CCN2C(=O)C3CC=CCC3C2=O)nc1-c1ccccc1 (centres undefined),-8.89% [at 2.33 µM] (inactive),
Cc1ccc(C)c(N2CCN(Cc3nnc(-c4ccccc4)o3)CC2)c1,-2.97% (inactive),
Cc1ccc(S(=O)(=O)NCCSc2ccccc2)cc1[N+](=O)[O-],-13.4% (inactive),
CN1C(=O)C[C@H](c2ccccc2)C1=O,-19.1% [at 12.7 µM] (inactive),
CCOC(=O)N1CCN(C(=O)C(=O)Nc2sc3c(c2C#N)CC(C)(C)OC3)CC1,,12.6 µM (active)
CC(C)c1cc(C(=O)N/N=C/C(Br)=C/c2ccccc2)n[nH]1,-9.73% [at 102 µM] (inactive),
O=C(NNC(=O)c1ccc(-n2cncn2)c([N+](=O)[O-])c1)c1ccccc1,14.9% [at 12.7 µM] (inactive),
Cc1ccc(S(=O)(=O)N2CCN(C)CC2)cc1C(=O)NC1CCCCC1,107% [at 102 µM] (inactive),
CC(C)(C)c1ccc(OCC(=O)N2CCC(c3nc4ccccc4s3)CC2)cc1,-7.56% (inactive),

SMILES,"activity, negative = inhibition",Potency
COc1ccccc1C(=O)NCCC(=O)NN1C(=O)NC2(CCCCC2)C1=O,,50.1 µM (active)
O=C(COc1ccccc1Cl)N1N=C(c2cccs2)CC1c1ccco1 (centres undefined),-17.2% [at 12.7 µM] (inactive),
O=S(=O)(Nc1cccc(-c2ccc(N3CCOCC3)nn2)c1)c1ccc(Cl)c(Cl)c1,-30.6% [at 102 µM] (inactive),
COc1ccc(-c2cc(C(=O)NC(Cc3c[nH]c4ccccc34)C(=O)O)c(C)o2)cc1OC (centres undefined),,10 µM (active)
O=C(c1cccs1)N(C(=O)c1cccs1)c1ccccn1,2.68% (inactive),
CC1Cc2cc(S(=O)(=O)CCC(=O)Nc3ccc(F)c(Cl)c3)ccc2N1C(=O)C1CC1 (centres undefined),-7.75% (inactive),
COc1cc2[nH]c(=O)n(Cc3ccc(C(=O)NCc4ccc(C)cc4)cc3)c(=O)c2cc1OC,-1.87% (inactive),
O=C(CSc1nc(=O)[nH]c2c1CCCC2)Nc1cc(C(F)(F)F)ccc1Cl,10.2% (inactive),
O=C1CCN(C(=S)NCCc2ccccc2)CC1,-0.505% [at 102 µM] (inactive),
CC(C)(C)OC(=O)NCCCCCNC(=O)c1[nH]cnc1C(=O)Nc1nccs1,3.9% [at 0.501 µM] (inactive),
NC(=O)NC(CC(=O)NNC(=O)c1ccccn1)c1ccc(Cl)cc1 (centres undefined),54.7% [at 12.7 µM] (inactive),
CCN1C(=O)c2ccccc2Sc2ccc(NC(=O)Cc3ccc(OC)cc3)cc21,10.7% (inactive),
O=C(O)c1cc([N+](=O)[O-])c(Nc2cccc3ccccc23)c([N+](=O)[O-])c1,,44.7 µM (active)
CCOc1ccc(C2C(C(=O)O)c3ccccc3C(=O)N2CCN2CCOCC2)cc1 (centres undefined),1.66% [at 12.7 µM] (inactive),
Cn1c(=O)oc2cc(S(=O)(=O)CCC(=O)NCCc3ccc(Cl)cc3)ccc21,3.51% (inactive),
CCCCC(=O)Nc1ccc(C(=O)NCCCn2ccnc2)cc1,,12.6 µM (active)
Cc1nnc(SCC(=O)NCc2ccccc2)s1,-12.5% (inactive),
C#CCOCCOCCOCCNc1nc(N2CCN(C(=O)CCCCCCCCCCNC(=O)[C@H]([C@@H](C)CC)n3cc(CCCCN=C(N)N)nn3)CC2)nc(N2CCN(C(=O)CCCCCCCCCCNC(=O)[C@H](CO)n3cc(CCCSC)nn3)CC2)n1,10.6% [at 2.33 µM] (inactive),
CN1CCN(c2ccc(NC(=O)c3cc(Cl)c4c(c3)OCCO4)cc2)CC1,,50.1 µM (active)
c1ccc2c(c1)CCc1snnc1-2,-5.46% [at 0.501 µM] (inactive),
Cn1c(CC(=O)Nc2ccc(F)cc2)nnc1SCC(=O)NC1CCCCC1,2.6% (inactive),
Cc1ccc(OC(=O)c2cncc(Br)c2)c(C)c1,68.2% [at 102 µM] (inactive),
CC(C)NC(=O)c1nn(-c2ccccc2F)nc1CO,-10.9% (inactive),
Cc1[nH]n(-c2cccc(Cl)c2)c(=O)c1-c1ccc(Cl)cc1,-39% (inactive),

SMILES,"activity, negative = inhibition",Potency
Cc1c(NC(=O)CSc2nnc(-c3cccnc3)n2N)c(=O)n(-c2ccccc2)n1C,24.5% [at 12.7 µM] (inactive),
O=C(c1cc(-c2ccc(Cl)s2)nc2ccccc12)N1CCOCC1,17% [at 12.7 µM] (inactive),
NC(=O)CCN1CCN(S(=O)(=O)/C=C/c2ccccc2)CC1,29% [at 102 µM] (inactive),
COc1ccc(NC(=O)C(c2ccccc2)N2Cc3ccccc3C2=O)cc1 (centres undefined),-5.93% (inactive),
Cc1ccc(C)c(N2CCN(C(=O)CCc3c(C)nc4c(c3C)c(=O)n(C)c(=O)n4C)CC2)c1,0.908% (inactive),
Cc1cccc(N2C(=O)C3C(c4ccccc4)OC4(C(=O)c5ccccc5C4=O)C3C2=O)c1 (centres undefined),-13.5% (inactive),
Cc1cc(OCC(=O)Nc2ncn[nH]2)c(C)c(C)c1Br,78.8% (inactive),
O=C(CNCc1ccco1)Nc1cc(S(=O)(=O)N2CCOCC2)ccc1N1CCCC1,,50.1 µM (active)
O=C(C(=O)N1CCc2ccccc2C1)N1CCc2ccccc2C1,17.3% (inactive),
Cc1[nH]n(C(N)=S)c(=O)c1N=Nc1ccc(Cl)cc1Cl,,44.7 µM (active)
O=C(NC1CCCCCC1)c1cccnc1Sc1ccc(Cl)cc1,7.32% (inactive),
Cc1cccc(Cn2c(SCc3ccc(C(=O)N4CCC(C)CC4)cc3)nc3ccncc32)c1,5.78% (inactive),
CCC(=O)N1CCc2cc(CNS(=O)(=O)c3ccc(Br)s3)ccc21,1.92% (inactive),
S=C(NNC(=S)NC1CC2C=CC1C2)NC1CC2C=CC1C2 (centres undefined),,2 µM (active)
CCOc1ccc(S(=O)(=O)c2cn(Cc3ccc(OC)cc3)c3ccc(F)cc3c2=O)cc1,-8% (inactive),
Cc1ccc(-c2nn(-c3ccccc3)cc2C(=O)NCCCN2CCCC2=O)cc1,-28.8% [at 102 µM] (inactive),
O=C(CC1Oc2ccccc2NC1=O)NCc1ccc(F)cc1 (centres undefined),28.9% (inactive),
CCCCN(C(=O)C1CCC1)c1c(N)n(Cc2ccccc2)c(=O)[nH]c1=O,-8.06% [at 12.7 µM] (inactive),
Cc1ccc(-c2nc(-c3ccncc3)no2)c(C)c1,64.3% [at 102 µM] (inactive),
Cc1nc(SCCOc2ccc(Cl)cc2)[nH]c(=O)c1Cc1ccccc1,6.7% (inactive),
COc1ccc(CCNC(=O)CSc2nnc(CNC(=O)c3cccs3)o2)cc1OC,30% [at 12.7 µM] (inactive),
CCOc1ccccc1NC(=O)Cn1c(=O)n(Cc2ccccc2)c(=O)c2c(C)c(C(=O)N(C)C)sc21,-3.22% (inactive),
